Values joined by “and” are separate entries in the source; they are usually repeats but may differ in a detail not shown here. Equal entries are not always repeated. Results filed as inconclusive are left out. The source holds several records for some structures; these can differ, active in one and inactive in another. Unmarked numbers belong to inactive results. Calls come from the whole dose curve; as a rule, active = well fitted inhibition curve with a large enough effect; inconclusive = small, poorly fitted or top-dose-only effect; inactive = flat fitted curve, though single readings scatter.
% is set by controls: 0 for no effect and ±100 for the full control effect.

One test in a line: Drug repurposing screens with cells derived from glioblastoma tumor samples (AID 1345199). Note: nearly all actives have a fitted effect of over 40% in size. To be noted: GBM patient neurospheres viability, ATP luminescence, 48 h; at 45.9 µM (top of the series); tumour line D. The method in brief:
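Primary testing used CD133+ neurospheres from four GBM patients, seven concentrations, 48 h exposure and ATP-based viability; confirmation added three slower-growing patient lines.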
For the compound `CN1[C@@H](CC(=O)c2ccccc2)CCC[C@H]1C[C@H](O)c1ccccc1`, the activity, negative = cell killing was -23.7%.
Turning to `C=C(Nc1ccc(OCC)cc1)Nc1ccc(OCC)cc1`, the activity, negative = cell killing is -18.8%.
Consider `CO/N=C(\C(=O)N[C@@H]1C(=O)N2C(C(=O)O)=C(COC(C)=O)CS[C@H]12)c1csc(N)n1` (stereo in doubt), for which the activity, negative = cell killing is 9.74%.
On the same count and under the same terms, under `CC(C)Cc1ccc([C@H](C)C(=O)O)cc1` stands 0.88%; under `CC[C@H]1OC(=O)[C@H](C)C(=O)[C@H](C)[C@@H](O[C@@H]2O[C@H](C)C[C@H](N(C)C)[C@H]2O)[C@](C)(OC)C[C@@H](C)C(=O)[C@H](C)[C@H]2N(CCCCn3cnc(-c4cccnc4)c3)C(=O)O[C@]12C`, 5.49%; under `C=CC(N)CCC(=O)O` (centres undefined), -18.8%.
On the same count and under the same terms, under `COc1cc(/C=C/C(=O)CC(=O)/C=C/c2ccc(O)c(OC)c2)ccc1O` stands -25.7%; under `CCCCC[C@H](O)/C=C/[C@@H]1[C@@H](C/C=C\CCCC(=O)O)[C@@H](O)C[C@H]1O`, -6.45%.
Regarding `N=c1ccn2c(n1)O[C@H]1[C@H](O)[C@@H](CO)O[C@H]12`, the activity, negative = cell killing is -31.3%.
Still for that read-out and setting: under `C[N+](C)(C)CCOP(=O)(O)OP(=O)([O-])OC[C@H]1O[C@@H](n2ccc(N)nc2=O)[C@H](O)[C@@H]1O` stands -2.69% and -5.13%; under `O=C(O)[C@H](O)[C@@H](O)[C@H](O)[C@H](O)CO`, -11.3% and 8.58%; under `CC[C@H]1OC(=O)[C@H](C)[C@@H](O[C@H]2C[C@@](C)(OC)[C@@H](O)[C@H](C)O2)[C@H](C)[C@@H](O[C@@H]2O[C@H](C)C[C@H](N(C)C)[C@H]2O)[C@](C)(O)C[C@@H](C)C(=O)[C@H](C)[C@@H](O)[C@]1(C)O`, -9.85% and -27.5%.
Still for that read-out and setting: under `O=C(O)/C=C/C(O)c1ccc(Cl)cc1` (centres undefined) stands 7.64%; under `C=CCN1C(=O)C(CC(C)C)NC1=S` (centres undefined), -8.69% and -21.9%; under `C[S+](CC[C@H](N)C(=O)O)C[C@H]1O[C@@H](n2cnc3c(N)ncnc32)[C@H](O)[C@@H]1O` (some centres undefined), -4.97% and -8.65%.
The same measure, in the same setting: under `COc1cc(CNC(=O)CCCC/C=C/C(C)C)ccc1O` stands -7.09%; under `CCCCCC[C@@H](O)C/C=C\CCCCCCCC(=O)O`, -4.78% and -10.9%; under `Cc1onc(-c2c(F)cccc2Cl)c1C(=O)N[C@@H]1C(=O)N2[C@@H]1SC(C)(C)[C@@H]2C(=O)O`, 14.3% and -22.2%.
As to `O=C(O)COc1ccc(C(=O)c2cccs2)c(Cl)c1Cl`, the activity, negative = cell killing was -10.2% and 1.54%.
The same measure, in the same setting: to `CC1(C)C[C@@H]1C(=O)N/C(=C\CCCCSC[C@H](N)C(=O)O)C(=O)O` belongs 1.02% and -4.66%; to `CN1[C@@H]2CC[C@H]1CC(OC(=O)C(CO)c1ccccc1)C2` (some centres undefined), -9.67% and -14.2%.

The test is the same for the next values; noted with them: GBM patient neurospheres viability, ATP luminescence, 48 h; at 46 µM (top of the series); tumour line A.
Turning to `CO/N=C(\C(=O)N[C@@H]1C(=O)N2C(C(=O)O)=C(COC(C)=O)CS[C@H]12)c1csc(N)n1` (stereo in doubt), the activity, negative = cell killing was -20.5%.
The same measure, in the same setting: to `CC(C)Cc1ccc([C@H](C)C(=O)O)cc1` belongs -14%; to `CC[C@H]1OC(=O)[C@H](C)C(=O)[C@H](C)[C@@H](O[C@@H]2O[C@H](C)C[C@H](N(C)C)[C@H]2O)[C@](C)(OC)C[C@@H](C)C(=O)[C@H](C)[C@H]2N(CCCCn3cnc(-c4cccnc4)c3)C(=O)O[C@]12C`, -23.7%; to `C=CC(N)CCC(=O)O` (centres undefined), -11.6%.
Same read-out and setting: to `CCCCC[C@H](O)/C=C/[C@@H]1[C@@H](C/C=C\CCCC(=O)O)[C@@H](O)C[C@H]1O` belongs -9.88%.
Regarding `C[N+](C)(C)CCOP(=O)(O)OP(=O)([O-])OC[C@H]1O[C@@H](n2ccc(N)nc2=O)[C@H](O)[C@@H]1O`, the activity, negative = cell killing is -13.9%.
`O=C(O)[C@H](O)[C@@H](O)[C@H](O)[C@H](O)CO`: the activity, negative = cell killing is -25.5% and -7.46%.
On the same count and under the same terms, to `O=C(O)/C=C/C(O)c1ccc(Cl)cc1` (centres undefined) belongs -31.6%; to `C=CCN1C(=O)C(CC(C)C)NC1=S` (centres undefined), -6.38% and -35.5%.
The same measure, in the same setting: under `CCCCCC[C@@H](O)C/C=C\CCCCCCCC(=O)O` stands -28%.
Same read-out and setting: under `Cc1onc(-c2c(F)cccc2Cl)c1C(=O)N[C@@H]1C(=O)N2[C@@H]1SC(C)(C)[C@@H]2C(=O)O` stands -14.1% and -18%; under `O=C(O)COc1ccc(C(=O)c2cccs2)c(Cl)c1Cl`, -22.1% and -29.6%.
As to `CC1(C)C[C@@H]1C(=O)N/C(=C\CCCCSC[C@H](N)C(=O)O)C(=O)O`, the activity, negative = cell killing is -10.2% and -10.8%.

The values above are taken from PubChem BioAssay (NCATS).
